# Experimental data taken from PMC5540273 (PLoS ONE, 2017).
# Like-named read-outs stand apart in the source and are kept apart here.
# What was measured:
# Conditions in all cases: n = 1
# MKNK1 = tested on: MKNK1
# MKNK2 = tested on: MKNK2
# MLCK = tested on: T1, MLCK
# T1 construct: gene MYLK3
# MLK1 = tested on: T2, MLK1
# T2 construct: gene MAP3K9
# MLK2 = tested on: MLK2
# MLK3 = tested on: MLK3
# MRCKA = tested on: MRCKA
# MRCKB = tested on: T3, MRCKB
# T3 construct: gene CDC42BPB
# MST1R = tested on: MST1R
# MST1 = tested on: T4, MST1
# T4 construct: gene STK4
# MST2 = tested on: T5, MST2
# T5 construct: gene STK3
# MST3 = tested on: T6, MST3
# T6 construct: gene STK24
# MST4 = tested on: MST4
# MTOR = tested on: MTOR
# MUSK = tested on: MUSK
# MYLK2 = tested on: MYLK2
# MYLK4 = tested on: MYLK4
# MYLK = tested on: MYLK
# MYO3A = tested on: MYO3A
# MYO3B = tested on: MYO3B
# [1] = concentration: 1 μM, replicates: in singlicate
# 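Also: KINOMEscan kinase panel screen.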
smiles,measurement,setting,value
Clc1cc(Cl)cc(Nc2ccnc(Nc3cc(Cl)cc(Cl)c3)n2)c1 [GSK175726],%Inh,MKNK1; [1],5%
same,%Inh,MKNK2; [1],0%
same,%Inh,MLCK; [1],0%
same,%Inh,MLK1; [1],0%
same,%Inh,MLK2; [1],0%
same,%Inh,MLK3; [1],10%
same,%Inh,MRCKA; [1],9%
same,%Inh,MRCKB; [1],6%
same,%Inh,MST1R; [1],14%
same,%Inh,MST1; [1],0%
same,%Inh,MST2; [1],20%
same,%Inh,MST3; [1],9%
same,%Inh,MST4; [1],0%
same,%Inh,MTOR; [1],18%
same,%Inh,MUSK; [1],2%
same,%Inh,MYLK2; [1],11%
same,%Inh,MYLK4; [1],13%
same,%Inh,MYLK; [1],21%
same,%Inh,MYO3A; [1],10%
same,%Inh,MYO3B; [1],3%
Cc1ccc(NC(=O)Nc2cccc(C(F)(F)F)c2)cc1 [GSK955403],%Inh,MKNK1; 1 µM,0%
same,%Inh,MKNK2; 1 µM,30%
same,%Inh,MLCK; 1 µM,0%
same,%Inh,MLK1; 1 µM,0%
same,%Inh,MLK2; 1 µM,13%
same,%Inh,MLK3; 1 µM,6%
same,%Inh,MRCKA; 1 µM,0%
same,%Inh,MRCKB; 1 µM,0%
same,%Inh,MST1R; 1 µM,0%
same,%Inh,MST1; 1 µM,0%
same,%Inh,MST2; 1 µM,57%
same,%Inh,MST3; 1 µM,16%
same,%Inh,MST4; 1 µM,0%
same,%Inh,MTOR; 1 µM,0%
same,%Inh,MUSK; 1 µM,0%
same,%Inh,MYLK2; 1 µM,22%
same,%Inh,MYLK4; 1 µM,0%
same,%Inh,MYLK; 1 µM,32%
same,%Inh,MYO3A; 1 µM,9%
same,%Inh,MYO3B; 1 µM,0%
COc1cc2ncnc(Nc3ccc4nc(-c5ccccc5)[nH]c4c3)c2cc1OC.Cl [GW282450],%Inh,MKNK1; [1],2%
same,%Inh,MKNK2; [1],2%
same,%Inh,MLCK; [1],0%
same,%Inh,MLK1; [1],0%
same,%Inh,MLK2; [1],0%
same,%Inh,MLK3; [1],33%
same,%Inh,MRCKA; [1],14%
same,%Inh,MRCKB; [1],14%
same,%Inh,MST1R; [1],26%
same,%Inh,MST1; [1],0%
same,%Inh,MST2; [1],0%
same,%Inh,MST3; [1],0%
same,%Inh,MST4; [1],0%
same,%Inh,MTOR; [1],16%
same,%Inh,MUSK; [1],10%
same,%Inh,MYLK2; [1],0%
same,%Inh,MYLK4; [1],8%
same,%Inh,MYLK; [1],29%
same,%Inh,MYO3A; [1],21%
same,%Inh,MYO3B; [1],0%
Cl.Oc1ccc(-c2nc(-c3ccccc3)[nH]c2-c2ccncc2)cc1 [SB-428218],%Inh,MKNK1; [1],0%
same,%Inh,MKNK2; [1],0%
same,%Inh,MLCK; [1],14%
same,%Inh,MLK1; [1],0%
same,%Inh,MLK2; [1],0%
same,%Inh,MLK3; [1],0%
same,%Inh,MRCKA; [1],43%
same,%Inh,MRCKB; [1],2%
same,%Inh,MST1R; [1],0%
same,%Inh,MST1; [1],10%
same,%Inh,MST2; [1],0%
same,%Inh,MST3; [1],0%
same,%Inh,MST4; [1],0%
same,%Inh,MTOR; [1],32%
same,%Inh,MUSK; [1],0%
same,%Inh,MYLK2; [1],0%
same,%Inh,MYLK4; [1],17%
same,%Inh,MYLK; [1],22%
same,%Inh,MYO3A; [1],46%
same,%Inh,MYO3B; [1],0%
COc1ccc(Nc2nccc(NCCNC(=O)Nc3ccccc3F)n2)cc1 [GSK1379901],%Inh,MKNK1; [1],24%
same,%Inh,MKNK2; [1],13%
same,%Inh,MLCK; [1],0%
same,%Inh,MLK1; [1],0%
same,%Inh,MLK2; [1],0%
same,%Inh,MLK3; [1],25%
same,%Inh,MRCKA; [1],23%
same,%Inh,MRCKB; [1],0%
same,%Inh,MST1R; [1],16%
same,%Inh,MST1; [1],0%
same,%Inh,MST2; [1],0%
same,%Inh,MST3; [1],0%
same,%Inh,MST4; [1],0%
same,%Inh,MTOR; [1],22%
same,%Inh,MUSK; [1],15%
same,%Inh,MYLK2; [1],0%
same,%Inh,MYLK4; [1],0%
same,%Inh,MYLK; [1],15%
same,%Inh,MYO3A; [1],12%
same,%Inh,MYO3B; [1],0%
